D1 potentiator – potentiators of human D1 dopamine receptor | HEK293 TREx D1 cells, calcium flux, dopamine EC20 potentiation | potentiation, % at 10 µM | P21728 | 360,000 tested, 0.036% active; in the data active means potentiation above about 30%; further: 0% is about no effect
Target sequence (P21728 whole entry, looked up): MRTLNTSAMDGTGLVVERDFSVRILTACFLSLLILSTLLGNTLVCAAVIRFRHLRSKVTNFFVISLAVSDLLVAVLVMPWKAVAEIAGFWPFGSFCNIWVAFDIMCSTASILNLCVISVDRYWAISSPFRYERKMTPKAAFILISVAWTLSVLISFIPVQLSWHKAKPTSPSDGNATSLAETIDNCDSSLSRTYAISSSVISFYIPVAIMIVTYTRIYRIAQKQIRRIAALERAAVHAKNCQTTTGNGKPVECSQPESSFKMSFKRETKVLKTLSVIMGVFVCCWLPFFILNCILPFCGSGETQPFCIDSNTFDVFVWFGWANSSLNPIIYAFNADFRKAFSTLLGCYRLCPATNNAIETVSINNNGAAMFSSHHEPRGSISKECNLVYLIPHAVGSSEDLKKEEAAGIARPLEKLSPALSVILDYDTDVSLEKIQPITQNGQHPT
DRD3 antagonist – blocks the human D3 dopamine receptor | P35462 | D3R cells, DiscoveRx beta-arrestin luminescence, antagonist mode; stronger effect = lower value | max response, negative = inhibition, % | 360,000 tested, 2.5% active; in the data active means max response below about -50%; inconclusive means no clear call, values can overlap the other calls; further: on the % scale 0 is the no-effect control and ±100 the full control effect
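Cells plated overnight at 1500 cells/well, then exposed to library compounds with dopamine controls for 90 minutes at 37 degrees C. DiscoveRx reagent added for 30–60 minutes at room temperature; luminescence read, quantitative HTS format.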
D3 ag – D3 dopamine receptor (human) agonism; P35462; D3R DiscoveRx beta-arrestin cells, luminescence, 90 min; max activation, %; 410,000 tested, 0.58% active; in the data active means max activation above about 30%; further: 0% is about no effect
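Agonist mode: compounds and dopamine controls were applied to plated cells for 90 min at 37 degrees C after an overnight attachment at 1500 cells/well. Luminescent read-out followed 30 - 60 minutes at room temperature with DiscoveRx detection reagent.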
D1 ag – activates the human D1 dopamine receptor | P21728 | HEK293 T-REx D1 cells, calcium flux, agonist mode | activation, % at 2 µM | 360,000 tested, 1% active; in the data active means activation above about 30%; further: 0% is about no effect
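Tetracycline-induced HEK293 TREx D1 cells, force-coupled to calcium signalling, were dye-loaded with a no-wash calcium kit. Compound was pin-added after a 10 s baseline. Fluorescence was read kinetically at 1 cycle/s for 180 s, with calcium rises flagged as agonism.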
D1 antagonist – human D1 dopamine receptor antagonism; P21728; HEK293 TREx D1 cells, calcium flux, dopamine EC80; stronger effect = lower value; activity change, negative = inhibition, % at 10 µM; 360,000 tested, 3.2% active; in the data active means activity change below about -30%; further: on the % scale 0 is the no-effect control and ±100 the full control effect
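Inducible Hek293 Trex D1 cells (tetracycline, overnight, 30 C). Calcium dye 30–90 min RT. Antagonist mode: EC80 dopamine added after 180 s compound read.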
The depositor's hits bear a star; ? = inconclusive; . = not tested or not shown; ! = not confirmed by another sample. This is a sample that favours compounds with a hit; in the whole collection about 6% have one here.

SMILES	D1 potentiator	DRD3 antagonist	D3 ag	D1 ag	D1 antagonist
CCOc1ccc(NC(=O)Cn2c(=O)n(CCC(=O)NCCc3ccccc3)c(=O)c3ccccc32)cc1	-1.6	.	-7.8	1.7	-7.8
CCOC(=O)c1ccc(Nc2nnc(C(C)(C)C)c(=O)[nH]2)cc1	-8.6	-17.2	-4.8	18.4	-55.9*
O=C(OCC(=O)N1CCN(c2ccccc2)CC1)c1ccccc1[N+](=O)[O-]	-15.5	-3.5	8.1	3.3	-36.2*
COc1ccccc1NC(=O)Cc1ccc(-c2ccccc2)cc1	-6.0	-7.6	22.3	6.2	-39.3*
Cc1cc(Nc2cccc(Cl)c2)c2ccccc2n1	-10.3	-7.8	-5.5	17.4	-64.6*
CCOC(=O)c1nnn(-c2nonc2N)c1-c1ccc(OC)cc1	-9.2	-54.5*	2.6	1.2	-9.3
Cc1cc(C)n2cc(CSc3ccc(Br)cc3)nc2n1	4.7	?	-1.0	2.9	-2.1
COc1ccc(Nc2nnc(-n3nc(C)cc3C)c3ccccc23)cc1	-1.4	.	-6.1	0.0	3.2
Cn1nnc(NC(=S)NC(=O)c2cc(Cl)ccc2Cl)n1	-3.5	-70.0*	-21.2	2.7	-12.4
O=C(CSc1nnc(CNC(=O)c2ccccc2)o1)Nc1ccc2c(c1)OCO2	0.8	-16.6	-7.7	0.3	8.2
CCCc1nc2ccccc2c(C(=O)OCC(=O)Nc2ccc(S(=O)(=O)N3CCOCC3)cc2)c1CC	-1.8	35.5	31.6*	5.2	.
CCOC(=O)CNC1CC(=O)N(c2cccc(Cl)c2)C1=O (configuration not stated)	-2.1	-24.3	-13.7	2.8	4.4
CCCCCCCCCCOC(=O)Cn1c(COc2ccc(Cl)cc2)[n+](C)c2ccccc21	-11.6	15.8	0.6	136.7*	-41.8*
Cc1c(C(C)C)c(=O)n(-c2ccc(S(=O)(=O)NC3CCCCC3)cc2)n1C	-4.1	-10.7	1.4	3.6	-52.2*
CCCCNC(=O)CSc1nc2cc3c(cc2c(=O)n1CCCC(=O)NCc1ccc2c(c1)OCO2)OCO3	-1.8	.	4.0	-0.5	2.3
C=CCn1cc(/C=N/NC(=O)COc2cccc3cccnc23)c2ccccc21	1.0	7.6	4.0	0.5	-0.8
CCCCCCCC1CC(CSc2ncn[nH]2)OC1=O (configuration not stated)	-6.7	27.4	-12.3	-1.5	-12.9
Cc1ccc(C)c(N2CCN(C(=O)CCCOc3cc(=O)n(C)c4ccccc34)CC2)c1	6.6	29.7	78.9*	2.4	3.2
NNC(=O)CN1C(c2ccccc2)=Nc2ccc(Br)cc2C1c1ccccc1 (configuration not stated)	-1.2	-18.0	-11.2	4.5	18.7
N/C(=N/O)C(c1ccccc1)c1ccccc1	1.1	-2.2	0.6	4.5	-44.2*
COc1ccccc1CCN1CCCC(CN(C)C(=O)c2ccoc2)C1 (configuration not stated)	-5.3	?	-13.0	1.3	-12.7
COc1ccc2c(c1)c(=O)c(C(=O)c1ccc(C)cc1)cn2Cc1ccccc1F	3.8	.	2.2	3.9	5.9
CCOc1ccc(Nc2cc(C)nc3ccc(C)cc23)cc1	.	-5.4	-27.3	.	.
COc1cccc(-c2nc(SCc3cccc(Br)c3)n3[nH]c(=O)cc3n2)c1	-2.6	.	26.1	1.7	-11.4
COc1ccc(NC(=O)c2cc(S(=O)(=O)N3CCCCCC3)cn2C)cc1Cl	-0.7	.	0.7	1.7	15.0
SMILES	D1 potentiator	DRD3 antagonist	D3 ag	D1 ag	D1 antagonist
N[C@@H](COP(=O)(O)O)C(=O)O	.	.	6.1	.	.
CN1C[C@H](C(=O)N[C@]2(C)O[C@@]3(O)[C@@H]4CCCN4C(=O)[C@H](Cc4ccccc4)N3C2=O)CC2c3cccc4[nH]cc(c34)C[C@H]21 (some centres not stated)	-6.8	-65.3*	-38.9	1.1	-61.7*
Cc1ccc(S(=O)(=O)N2CCC(C(=O)Nc3ccc4c(c3)COC4=O)CC2)cc1	1.7	-65.0*	-1.0	3.5	-25.0
CC(C)(C)c1ccc(OCC(O)CN2CCc3ccccc3C2)cc1 (configuration not stated)	.	-119.2*	-21.0	.	.
CC(=O)OCC(=O)Nc1cc(C#N)cc(NC(=O)COC(C)=O)c1Cl	.	.	6.9	.	.
COc1cc(C)c(S(=O)(=O)N2CCOCC2)cc1C	-3.0	-85.3*	-1.0	-1.7	-2.6
O=C1Nc2c(ccc(Cl)c2Cl)C(=O)C1(F)c1ccccc1 (configuration not stated)	-1.0	-15.3	11.7	4.3	1.9
Cc1cccc(C(=O)OCc2cc(=O)n3ccsc3n2)c1	-4.5	.	5.7	0.4	-8.2
Cc1csc(N=Nc2ccc(N(C)C)cc2)[n+]1[O-]	.	-101.6*	-20.1	.	.
CC(NCc1ccc(S(N)(=O)=O)cc1)C(=O)N1CCc2ccccc21 (configuration not stated)	-1.1	1.7	-3.4	1.1	-2.2
CC(=O)Nc1cccc(NC(=O)CSc2cn(CC(=O)N(C(C)C)C(C)C)c3ccccc23)c1	0.1	.	-2.2	-0.4	-18.9
O=C(N/N=C/c1cc(Br)cc(Br)c1O)c1ccncc1	14.4	5.3	7.1	53.5*	-3.7
Cc1cc([N+](=O)[O-])ccc1NC(=O)Cc1ccc(F)cc1	-7.8	5.8	8.7	7.3	-32.1*
CCN(c1ccc(OC)cc1)S(=O)(=O)c1nnc(NC(=O)c2ccccc2Cl)s1	-6.6	0.4	5.3	1.9	-41.9*!
CCOC(=O)CC(NC(=O)Cn1nnc(-c2ccccc2Cl)n1)c1ccc(OC)cc1 (configuration not stated)	-4.2	9.0	5.5	64.5*!	-9.8
CCOc1ccccc1NC(=O)CSc1ncc2c(n1)-c1ccccc1N(CC)S2(=O)=O	-3.0	.	2.3	3.6	0.7
O=[N+]([O-])c1ccc(/C=C/C2=NN(c3ccccc3)C(c3ccco3)C2)o1 (configuration not stated)	0.3	?	-7.7	97.2*	-4.4
COc1cc(CN2CCC(Cc3ccccc3)CC2)c([N+](=O)[O-])cc1OC	1.9	20.6	-0.3	3.4	14.2
Cn1c(Cn2c(=O)sc3ccccc32)nnc1SCC(=O)N1CCN(c2ccccc2)CC1	2.4	?	-5.7	0.1	3.6
O=C(COC(=O)c1cccs1)Nc1ccccc1C(F)(F)F	-4.2	3.8	-0.2	31.6*	-32.0*
CC(C)=CCc1cc([C@@H]2CC(=O)c3ccc(O)c(CC=C(C)C)c3O2)ccc1O	.	56.3	31.5*	.	.
Cc1cnc(C(=O)Nc2ccc(C(C)C)cc2)cn1	-10.1	-13.6	-10.9	-0.5	-31.3*
CCc1c(C)sc2c1CCN(Cc1ccccc1)C2c1ccccc1 (configuration not stated)	-0.8	.	-1.0	1.2	-4.5
CCOc1ccc(S(=O)(=O)N2CCN(Cc3ccccc3)CC2)cc1	0.7	-28.6	-5.9	4.7	-39.2*
O=C(CSc1ccc2ccccc2c1)NCCc1ccc(O)c(O)c1	1.4	11.5	68.6*	4.7	-19.7
COc1cc(C(=O)n2nc(-c3ccco3)nc2NCc2ccc(Cl)cc2)cc(OC)c1OC	0.8	.	7.5	-2.3	-1.6
COc1ccc(CN2C(=O)C(CC(C)C)Nc3ncnc(N4CCN(c5ccccn5)CC4)c32)cc1 (configuration not stated)	-8.2	-29.2	-30.6	6.8	-3.7
COc1ccc(C(=O)CSc2cc(C)[nH]c(=O)n2)cc1	-1.1	-51.1*	-2.5	1.3	7.3
